Measured values as given in PubChem BioAssay AID2177 (The Scripps Research Institute Molecular Screening Center, 2009).
About 1,200 (0.38%) of roughly 320,000 compounds were called active. The entries come from a sample that favours actives as a whole. Unmarked numbers belong to inactive results.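 How the source made its calls: active means inhibition above the screen-wide mean plus 3 SD, limit set per campaign (cut at about 26% in these data); inactive means the rest.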

The molecules below were run against Acyl-protein thioesterase 2 (Homo sapiens) (UniProt O95372) (assay: LYPLA2 inhibitors, primary screen, counter-screen for PME1 inhibitor project, biochemical, fluorescence polarization, FP-Rh probe ABPP (AID 2177;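 further: 0% = LYPLA2 with DMSO and 100% = wells lacking LYPLA2 enzyme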)). Details: recombinant LYPLA2, FP-Rh probe fluorescence polarization; at 5.9 µM; stronger effect = higher value.
Sequence of Acyl-protein thioesterase 2 (Homo sapiens) (O95372 whole entry, looked up): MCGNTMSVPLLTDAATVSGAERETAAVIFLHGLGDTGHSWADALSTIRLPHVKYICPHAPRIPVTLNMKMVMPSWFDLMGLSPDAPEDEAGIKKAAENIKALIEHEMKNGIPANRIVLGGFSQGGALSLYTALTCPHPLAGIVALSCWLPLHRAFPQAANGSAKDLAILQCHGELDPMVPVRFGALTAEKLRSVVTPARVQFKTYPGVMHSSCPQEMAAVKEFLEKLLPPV

| SMILES | inhibition |
| --- | --- |
| CCNC(=S)N1CCN(C(=O)c2ccco2)CC1 | 2.65% |
| CC(=O)Nc1cccc(-c2csc(Nc3cccc(C)n3)n2)c1 | 2.92% |
| Cn1c(=O)cc(OCCCC(=O)N2CCN(Cc3ccc4c(c3)OCO4)CC2)c2ccccc21 | 9.58% |
| C[C@@H](NC(=O)OC(C)(C)C)c1nnc(S(=O)(=O)Cc2ccccc2)o1 | -2.33% |
| COc1ccccc1C(=O)NC(CCSC)C(=O)N1CCN(C/C=C/c2ccccc2)CC1 (configuration not stated) | 37.6% (active) |
| O=C(Cc1ccccn1)c1ccc(O)cc1O | -2.59% |
| CC1CC(NC(=O)/C(C#N)=C/c2ccc[nH]2)CC(C)(C)C1 (configuration not stated) | 0.74% |
| Cn1nc(C(F)(F)F)c(C(=O)Nc2cccc(C(F)(F)F)c2)c1SCc1ccc(Cl)cc1 | -39.3% |
| Cc1c(CC(=O)NCC(=O)NCC(=O)O)c(=O)oc2cc3oc4c(c3cc12)CCCC4 | 4.77% |
| Nc1[nH][nH]c(=O)c1N=Nc1ccc2c(c1)OCO2 | 28.4% (active) |
| NS(=O)(=O)c1ccc(N=Nc2c(O)[nH]c3ccc(Br)cc23)cc1 | 1.06% |
| CC(C)N(Cc1ccccc1)C(=O)COC(=O)c1ccccc1SCC(=O)N1CCCC1 | 1.65% |
| CN(CCc1ccccn1)C(=O)c1ccc(OC2CCN(CCc3ccccc3)CC2)cc1 | 33.7% (active) |
| O=C(Nc1ccccc1N1CCOCC1)c1ccncc1 | -4.72% |
| O=C(Oc1ccc(Br)cc1)c1cccnc1 | 1.78% |
| COc1ccc(-c2nc(CS(=O)CC(=O)NCc3ccccc3)c(C)o2)cc1OC (configuration not stated) | 0.93% |
| Cc1nn(Cc2ccccc2)c(C)c1CNC(=O)c1ccc(F)c(S(=O)(=O)N2CCOCC2)c1 | 29.7% (active) |
| COCCOC(=O)c1sc(=S)n(CCOC)c1N | 34.7% (active) |
| Oc1ccc(N=Cc2sc3ccccc3c2Cl)cc1 | 7.6% |
| CCN(C(=O)C1CCCN(c2nc(-c3ccc(OC)cc3)no2)C1)c1ccc(OC)cc1 (configuration not stated) | 1.52% |
| COc1ccc([N+](=O)[O-])cc1C1NN=C(c2cccc3ccccc23)S1 (configuration not stated) | 7.57% |
| O=C(CC1SC(N2CCCC2)=NC1=O)Nc1ccc(C(=O)NCCc2ccc(F)cc2)cc1 (configuration not stated) | 34.5% (active) |
| O=C(Nc1ccncc1)c1ccccc1[N+](=O)[O-] | 2.96% |
| O=C(N/N=C/c1cccc(OC(=O)c2ccc([N+](=O)[O-])cc2)c1)c1cccnc1 | -5.79% |

| SMILES | inhibition |
| --- | --- |
| O=C(CCCC(=O)N1CCN(c2cccc(Cl)c2)CC1)c1ccccc1 | 24.1% |
| COC(=O)/C(=C1\Oc2ccc(C(C)(C)C)cc2S1)C(F)(F)F | -3.77% |
| C[C@H](OC(=O)n1ccnc1)[C@@H]1O[C@@]2(C)CCC[C@@H]1O2 | 3.91% |
| COc1cnn(-c2ccc([N+](=O)[O-])cc2)c(=O)c1Cl | 6.75% |
| CCCCCCOc1ccc(OC(=O)c2cccnc2)cc1 | 49.8% (active) |
| CN(CCC(=O)Nc1cc(S(=O)(=O)N(C)C)ccc1Cl)CC(=O)Nc1ccc(F)cc1 | -4.23% |
| Cc1ccc(/C=N/NC(=O)C(NC(=O)c2ccccc2)c2n[nH]c(=O)c3ccccc23)cc1 (configuration not stated) | 40.8% (active) |
| COc1ccc(C2(CNC(=O)C(c3ccccc3)c3ccccc3)CCOCC2)cc1OC | 0.76% |
| CC/C(Cc1ccccc1)=N/NC(=O)CCn1nnc2ccccc21 | 9.11% |
| Cc1ccc(NC(=O)C(c2ccccc2)N2CCN(C(=O)c3ccco3)CC2)cc1 (configuration not stated) | 0.07% |
| COc1ccccc1OCC(=O)O/N=C(\N)c1ccccn1 | -1.78% |
| COC(=O)c1c(NC(=O)COc2ccc(Cl)cc2Cl)sc2c1CC(C)(C)NC2(C)C | 1.16% |
| Cc1ccc(N2CCN(/N=C/c3cccs3)CC2)cc1 | 6.07% |
| Cc1ccccc1Cn1c2ccccc2c2cnn(CC(=O)NCc3ccco3)c(=O)c21 | -21% |
| O=C(CCN1CCCO1)N1CCCC(N2CCN(c3cccc(C(F)(F)F)c3)CC2)C1 (configuration not stated) | 4.25% |
| CCC(C)CCN1CCN=C1N(C)C (configuration not stated) | 8.55% |
| COc1ccc(CCNc2nc(-c3cccc(NC(C)=O)c3)cs2)cc1OC | 31.9% (active) |
| CC(C)NC(=O)CSc1nnc(COc2ccccc2Cl)o1 | 1.63% |
| Cc1cc(SCC(=O)NCCN2C(=O)CSC2=O)nc2ccccc12 | -4.03% |
| Cc1ccc(/C=N/NC(=O)COc2ccccc2-c2ccccc2)cc1 | 2.18% |
| O=C(Nc1ccccc1F)c1ccc(Cn2cc(Br)cn2)cc1 | -5.94% |
| O=C(O)CC(Cc1ccccc1)C(=O)Nc1ccc([N+](=O)[O-])cc1 (configuration not stated) | -0.26% |
| CC1=C(C(=O)OCC2CCCCC2)C(c2ccc(F)cc2)NC(=O)N1 (configuration not stated) | 0.63% |
